The source of these data is PMC5700166.

The target in one assay is T1, GST-Dm-Relish (Drosophila melanogaster, UniProt Q94527 99-473).
T1 sequence: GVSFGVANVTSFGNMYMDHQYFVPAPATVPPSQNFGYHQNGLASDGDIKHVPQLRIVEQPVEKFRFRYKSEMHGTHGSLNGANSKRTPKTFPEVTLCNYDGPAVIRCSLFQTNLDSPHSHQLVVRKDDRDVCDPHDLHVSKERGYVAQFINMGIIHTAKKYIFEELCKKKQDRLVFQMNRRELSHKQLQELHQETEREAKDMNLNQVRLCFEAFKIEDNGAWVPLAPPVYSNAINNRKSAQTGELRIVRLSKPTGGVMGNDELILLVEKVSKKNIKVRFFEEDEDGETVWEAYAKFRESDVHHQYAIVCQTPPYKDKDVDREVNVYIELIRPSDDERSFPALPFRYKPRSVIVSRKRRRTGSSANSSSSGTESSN
The assay can be described thus: protein-binding microarray (PBM); PBM: ~300 nM protein, 6 mM HEPES pH 7.8, 80 mM KCl, 0.5 mM EDTA, 0.5 mM EGTA, 6% glycerol, 35 ng/ul poly-dIdC, 1% milk, 1 h, room temperature; Ap Aiptasia and Nv Nematostella (sea anemones) / Co Capsaspora / Aq Amphimedon (sponge) / Dm Drosophila / Hu human; RHD is the Rel homology domain; high values mean tight binding. Particulars: dsDNA, one strand shown.

The target of a further assay is T2, GST-Aq-NF-kB (Amphimedon queenslandica, UniProt A9Y5G7 2-389).
T2 sequence: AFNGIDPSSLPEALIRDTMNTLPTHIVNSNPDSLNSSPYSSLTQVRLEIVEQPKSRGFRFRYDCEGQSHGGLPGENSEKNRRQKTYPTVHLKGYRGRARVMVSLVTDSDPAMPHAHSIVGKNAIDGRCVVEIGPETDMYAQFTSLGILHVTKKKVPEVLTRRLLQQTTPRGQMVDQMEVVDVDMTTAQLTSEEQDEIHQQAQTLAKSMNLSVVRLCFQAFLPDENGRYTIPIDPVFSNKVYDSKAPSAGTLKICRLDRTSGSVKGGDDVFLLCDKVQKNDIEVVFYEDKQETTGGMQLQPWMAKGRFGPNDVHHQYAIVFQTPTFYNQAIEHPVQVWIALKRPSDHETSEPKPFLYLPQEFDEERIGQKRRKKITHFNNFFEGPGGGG
The description is as above. Particulars: dsDNA, one strand shown.

Regarding “CCGATTAACATCACCCTTGCAGGTGATGTTAATCGGGTCTTGATTCGCTTGACGCTGCTG”, the binding signal stood at 1.5 z-score with GST-Dm-Relish and 1.27 z-score with GST-Aq-NF-kB.

With “CCGATTAACATCAACGGAAATCCTGATGTTAATCGGGTCTTGATTCGCTTGACGCTGCTG”, the binding signal was found to be 1.24 z-score with GST-Dm-Relish and 1.17 z-score with GST-Aq-NF-kB.

As for “CCGATTAACATCACGGAAAATCCTGATGTTAATCGGGTCTTGATTCGCTTGACGCTGCTG”, the binding signal with GST-Dm-Relish was 1.04 z-score; with GST-Aq-NF-kB it was 3.9 z-score.

In the case of “CCGATTAACATCAGGAAATCCACTGATGTTAATCGGGTCTTGATTCGCTTGACGCTGCTG”, the binding signal was determined as 2.24 z-score with GST-Dm-Relish and 1.15 z-score with GST-Aq-NF-kB.

Take “CCGATTAACATCACGTGGTTTCCTGATGTTAATCGGGTCTTGATTCGCTTGACGCTGCTG”: the binding signal with GST-Dm-Relish stood at 3.67 z-score; with GST-Aq-NF-kB, 1.63 z-score.

With “CCGATTAACATCAGGAAAGGCCATGATGTTAATCGGGTCTTGATTCGCTTGACGCTGCTG”, the results for the binding signal with GST-Dm-Relish and with GST-Aq-NF-kB were 1.29 z-score and 1.31 z-score, respectively.

In the case of “CCGATTAACATCAGGAAAATTTATGATGTTAATCGGGTCTTGATTCGCTTGACGCTGCTG”, the binding signal in the assay with GST-Dm-Relish amounted to 1.44 z-score; with GST-Aq-NF-kB, 1.26 z-score.

As to “CCGATTAACATCACAGAATTTCCTGATGTTAATCGGGTCTTGATTCGCTTGACGCTGCTG”, the binding signal amounted to 1.09 z-score with GST-Dm-Relish and 1.36 z-score with GST-Aq-NF-kB.

As for “CCGATTAACATCAGGAATTCCGATGATGTTAATCGGGTCTTGATTCGCTTGACGCTGCTG”, the figures for the binding signal with GST-Dm-Relish and with GST-Aq-NF-kB were 2.4 z-score and 1.28 z-score, respectively.

As to “CCGATTAACATCAGGAATTTCTATGATGTTAATCGGGTCTTGATTCGCTTGACGCTGCTG”, the values for the binding signal with GST-Dm-Relish and in the assay with GST-Aq-NF-kB were 1.28 z-score and 1.23 z-score, respectively.

Take “CCGATTAACATCACGGAAACTCCTGATGTTAATCGGGTCTTGATTCGCTTGACGCTGCTG”: the binding signal with GST-Dm-Relish stood at 1.23 z-score; in the assay with GST-Aq-NF-kB, 3.4 z-score.

In the case of “CCGATTAACATCAGGACTTTCCATGATGTTAATCGGGTCTTGATTCGCTTGACGCTGCTG”, the binding signal with GST-Dm-Relish amounted to 3.27 z-score; in the assay with GST-Aq-NF-kB it was 4.23 z-score.

As to “CCGATTAACATCAAGTACTTTCCTGATGTTAATCGGGTCTTGATTCGCTTGACGCTGCTG”, the binding signal was 5.26 z-score in the assay with GST-Dm-Relish and 1.81 z-score with GST-Aq-NF-kB.

For “CCGATTAACATCAGGAAAAGTACTGATGTTAATCGGGTCTTGATTCGCTTGACGCTGCTG”, the binding signal in the assay with GST-Dm-Relish was 4.26 z-score; with GST-Aq-NF-kB, 1.14 z-score.

Turning to “CCGATTAACATCAGGTCTTTCCATGATGTTAATCGGGTCTTGATTCGCTTGACGCTGCTG”, the results for the binding signal with GST-Dm-Relish and with GST-Aq-NF-kB were 1.02 z-score and 1.55 z-score, respectively.

In the case of “CCGATTAACATCACGGAATTCCGTGATGTTAATCGGGTCTTGATTCGCTTGACGCTGCTG”, the binding signal in the assay with GST-Dm-Relish stood at 1.22 z-score; with GST-Aq-NF-kB it was 1.25 z-score.

With “CCGATTAACATCAGGATTTTCCATGATGTTAATCGGGTCTTGATTCGCTTGACGCTGCTG”, the binding signal is 1.28 z-score with GST-Dm-Relish and 2.57 z-score with GST-Aq-NF-kB.

Regarding “CCGATTAACATCAGGAATTTACATGATGTTAATCGGGTCTTGATTCGCTTGACGCTGCTG”, the values for the binding signal with GST-Dm-Relish and with GST-Aq-NF-kB were 5.41 z-score and 1.28 z-score, respectively.

For the sequence “CCGATTAACATCACTGGAATTCCTGATGTTAATCGGGTCTTGATTCGCTTGACGCTGCTG”, the binding signal in the assay with GST-Dm-Relish was found to be 2.95 z-score; in the assay with GST-Aq-NF-kB, 1.7 z-score.

“CCGATTAACATCAGGAAAAACCATGATGTTAATCGGGTCTTGATTCGCTTGACGCTGCTG”: the binding signal with GST-Dm-Relish was found to be 2.39 z-score; with GST-Aq-NF-kB it was 2.94 z-score.

With “CCGATTAACATCAGGAAAAATCCTGATGTTAATCGGGTCTTGATTCGCTTGACGCTGCTG”, the binding signal with GST-Dm-Relish was 1.66 z-score; with GST-Aq-NF-kB, 1.79 z-score.

On to “CCGATTAACATCAGGACATCCCATGATGTTAATCGGGTCTTGATTCGCTTGACGCTGCTG”, for which the binding signal in the assay with GST-Dm-Relish was determined as 3.93 z-score; with GST-Aq-NF-kB, 2.15 z-score.

For “CCGATTAACATCAGAAATTTCCATGATGTTAATCGGGTCTTGATTCGCTTGACGCTGCTG”, the values for the binding signal with GST-Dm-Relish and with GST-Aq-NF-kB were 1.25 z-score and 1.68 z-score, respectively.

“CCGATTAACATCAAAAATTCCACTGATGTTAATCGGGTCTTGATTCGCTTGACGCTGCTG”: the binding signal with GST-Dm-Relish was determined as 2.3 z-score; with GST-Aq-NF-kB it was 1.44 z-score.

Take “CCGATTAACATCAACGGAATTCCTGATGTTAATCGGGTCTTGATTCGCTTGACGCTGCTG”: the binding signal is 2.11 z-score with GST-Dm-Relish and 1.66 z-score with GST-Aq-NF-kB.

As to “CCGATTAACATCAAGGAAAGTCCTGATGTTAATCGGGTCTTGATTCGCTTGACGCTGCTG”, the binding signal turned out to be 3.16 z-score with GST-Dm-Relish and 4.65 z-score with GST-Aq-NF-kB.

With “CCGATTAACATCACGGAAAGTCCTGATGTTAATCGGGTCTTGATTCGCTTGACGCTGCTG”, the binding signal came to 3.12 z-score with GST-Dm-Relish and 5.28 z-score with GST-Aq-NF-kB.

As for “CCGATTAACATCACGGCCTTTCCTGATGTTAATCGGGTCTTGATTCGCTTGACGCTGCTG”, the values for the binding signal with GST-Dm-Relish and with GST-Aq-NF-kB were 1.05 z-score and 1.82 z-score, respectively.

Regarding “CCGATTAACATCAAGTAAATTCCTGATGTTAATCGGGTCTTGATTCGCTTGACGCTGCTG”, the binding signal with GST-Dm-Relish worked out at 2.49 z-score; with GST-Aq-NF-kB, 1.35 z-score.

Turning to “CCGATTAACATCAGAGGATTTCCTGATGTTAATCGGGTCTTGATTCGCTTGACGCTGCTG”, the binding signal in the assay with GST-Dm-Relish is 1.74 z-score; with GST-Aq-NF-kB, 1.55 z-score.

Regarding “CCGATTAACATCAAAGGATTTCCTGATGTTAATCGGGTCTTGATTCGCTTGACGCTGCTG”, the figures for the binding signal with GST-Dm-Relish and with GST-Aq-NF-kB were 1.74 z-score and 1.01 z-score, respectively.

In the case of “CCGATTAACATCAGGAATTTTACTGATGTTAATCGGGTCTTGATTCGCTTGACGCTGCTG”, the values for the binding signal in the assay with GST-Dm-Relish and in the assay with GST-Aq-NF-kB were 1.49 z-score and 1.14 z-score, respectively.

For “CCGATTAACATCACGGAATTTTCTGATGTTAATCGGGTCTTGATTCGCTTGACGCTGCTG”, the values for the binding signal with GST-Dm-Relish and with GST-Aq-NF-kB were 1.06 z-score and 2.35 z-score, respectively.

With “CCGATTAACATCACCGGAAATCCTGATGTTAATCGGGTCTTGATTCGCTTGACGCTGCTG”, the binding signal in the assay with GST-Dm-Relish was 2.06 z-score; in the assay with GST-Aq-NF-kB it was 2.27 z-score.

In the case of “CCGATTAACATCAGGAGTTTCCATGATGTTAATCGGGTCTTGATTCGCTTGACGCTGCTG”, the results for the binding signal in the assay with GST-Dm-Relish and in the assay with GST-Aq-NF-kB were 1.28 z-score and 2.43 z-score, respectively.

With “CCGATTAACATCACGGACTTTCCTGATGTTAATCGGGTCTTGATTCGCTTGACGCTGCTG”, the binding signal in the assay with GST-Dm-Relish turned out to be 2.95 z-score; with GST-Aq-NF-kB it was 5.31 z-score.

Take “CCGATTAACATCAGGTTCTTACCTGATGTTAATCGGGTCTTGATTCGCTTGACGCTGCTG”: the binding signal came to 1.79 z-score with GST-Dm-Relish and 1.38 z-score with GST-Aq-NF-kB.

For the sequence “CCGATTAACATCAGGAAAGACCATGATGTTAATCGGGTCTTGATTCGCTTGACGCTGCTG”, the results for the binding signal with GST-Dm-Relish and with GST-Aq-NF-kB were 1.35 z-score and 1.49 z-score, respectively.

Turning to “CCGATTAACATCAGGAATTCCAATGATGTTAATCGGGTCTTGATTCGCTTGACGCTGCTG”, the figures for the binding signal with GST-Dm-Relish and with GST-Aq-NF-kB were 2.77 z-score and 1.38 z-score, respectively.

For “CCGATTAACATCAATAAAATTCCTGATGTTAATCGGGTCTTGATTCGCTTGACGCTGCTG”, the binding signal with GST-Dm-Relish was 1.81 z-score; with GST-Aq-NF-kB it was 1.79 z-score.

In the case of “CCGATTAACATCAGGTAAGTCCATGATGTTAATCGGGTCTTGATTCGCTTGACGCTGCTG”, the figures for the binding signal in the assay with GST-Dm-Relish and with GST-Aq-NF-kB were 1.83 z-score and 2.33 z-score, respectively.

For “CCGATTAACATCAGAAAATTTCCTGATGTTAATCGGGTCTTGATTCGCTTGACGCTGCTG”, the binding signal with GST-Dm-Relish is 1.75 z-score; in the assay with GST-Aq-NF-kB, 2.09 z-score.

Regarding “CCGATTAACATCAAAAATTCCTATGATGTTAATCGGGTCTTGATTCGCTTGACGCTGCTG”, the results for the binding signal with GST-Dm-Relish and with GST-Aq-NF-kB were 1.74 z-score and 1.2 z-score, respectively.

Take “CCGATTAACATCACAGGAATTCCTGATGTTAATCGGGTCTTGATTCGCTTGACGCTGCTG”: the figures for the binding signal with GST-Dm-Relish and with GST-Aq-NF-kB were 3.05 z-score and 2.17 z-score, respectively.

Regarding “CCGATTAACATCAGGTTTTTCCATGATGTTAATCGGGTCTTGATTCGCTTGACGCTGCTG”, the binding signal in the assay with GST-Dm-Relish was 2.68 z-score; in the assay with GST-Aq-NF-kB it was 2.64 z-score.
